Active and inactive are the calls of the source. A call without a number means that no potency is given here. Calls come from the whole dose curve; as a rule, active = well fitted activation curve with a large enough effect; inconclusive = small, poorly fitted or top-dose-only effect; inactive = flat fitted curve, though single readings scatter. Peptide text beside a SMILES is read from it.

The nature of the first assay: Confirmation and Secondary Assay for Modulators of Hemoglobin Beta Chain Splicing at IVS2 654 locus (AID 910).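 Note: per-well total GFP intensity by laser scanning cytometry after 2-day treatment.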 The note with it: HeLa EGFP-654 splicing reporter, GFP fluorescence, 48 h; series mostly up to 46.1 µM. The procedure, abridged:
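HeLa cells stably carrying EGFP interrupted by mutant beta-globin IVS2-654 intron (CMV-driven) were treated with compound for 2 days at 37C; corrected splicing was scored as total peak GFP intensity per well (488 nm excitation, 500-520 nm emission).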
Consider `O=C(/C=C/C(=O)Oc1ccccc1C(=O)O)Oc1ccccc1C(=O)O`, for which the Potency entry was “inactive”.

Turning to `COc1ccc(-c2oc3c(CC=C(C)C)c(O[C@H]4OC(CO)C(O)C(O)C4O)cc(O)c3c(=O)c2O[C@@H]2OC(C)C(O)C(O)C2O)cc1` (some centres undefined), the Potency entry is “inactive”.

Take `C=C1CCC(O)C/C1=C/C=C1\CCC[C@@]2(C)C(C(C)/C=C/C(C)C(C)C)CC[C@@H]12` (some centres undefined): the Potency entry was “inactive”. The same measure, in the same setting: in the case of `CC1O[C@@H](Oc2c(-c3ccc(O)c(O)c3)oc3cc(O)cc(O)c3c2=O)C(O)C(O)C1O` (some centres undefined) it was “inactive”; in that of `CCOc1ccc(C(=O)c2ccc(O)c(O)c2O)cc1`, “inactive”. Regarding `CC(C)CC(NC(=O)CN)C(=O)NC(Cc1ccccc1)C(=O)O` (stereo not drawn) (H-Gly-Leu-Phe-OH; configuration not given here), the Potency result is “inactive”.

In the case of `CC(=O)Oc1ccc2c(c1)CCC1C2CC[C@]2(C)C(=O)CCC12` (some centres undefined), the Potency entry was “inactive”. The same measure, in the same setting: in the case of `O=C(O)c1ccc2c(c1)OCO2` it was “inactive”. Still for that read-out and setting: in the case of `CC(=O)OC1CC[C@@]2(C)C3=CC(=O)[C@]4(C)C(CC5OC6(OCC(C)CC6Br)C(C)C54)C3CC[C@H]2C1` (some centres undefined) it was “inactive”; in that of `CC(=O)OC1CC[C@@]2(C)C(CC[C@@]3(C)C2CC=C2C4CC(C)(C)CC[C@]4(C(=O)O)CC[C@@]23C)C1(C)C` (some centres undefined), “inactive”; in that of `CC(=O)O[C@@]1(C(C)=O)CCC2C3C=C(Cl)C4=CC(=O)C5CC5[C@@]4(C)C3CC[C@]21C` (some centres undefined), “inactive”. On the same count and under the same terms, in the case of `CC1CC[C@@]2(OC1)OC1CC3C4CC[C@H]5CC(O)CC[C@@]5(C)C4CC[C@]3(C)C1C2C` (some centres undefined) it was “inactive”. With `COc1ccc(-c2coc3c(OC)c(OC)cc(OC)c3c2=O)cc1`, the Potency entry was “inactive”. Still for that read-out and setting: next, `O=c1[nH]cnc2c1nc(Cl)n2C1OC(CO)C(O)C1O` (centres undefined): “inactive”.

A short description of a further assay: Confirmation and Secondary Assay for Modulators of Hemoglobin Beta Chain Splicing at IVS2 705 locus (AID 930). The note with it: HeLa EGFP-705 splicing reporter, GFP fluorescence, 48 h; series mostly up to 46.1 µM. The procedure, abridged: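 Fluorescence gain (488 nm laser, 500-520 nm PMT) reflects restored correct splicing of a mutant IVS2-705 intron inside EGFP in stably transfected HeLa cells after 2-day compound treatment.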
Turning to `CC(C)C1COc2cc3oc(=O)ccc3cc2O1` (centres undefined), the Potency result was “inactive”.

As to `NC(N)=NCCCC(NC(=O)C(N)Cc1ccc(O)cc1)C(=O)O` (centres undefined), the Potency result was “inactive”. Same read-out and setting: in the case of `CC1CC[C@@]2(OC1)OC1CC3C4CC[C@@H]5CC(O)CC[C@@]5(C)C4CC[C@]3(C)C1C2C` (some centres undefined) it was “inactive”. Regarding `COc1c2ccccc2nc2occc12`, the Potency entry was “inactive”. On the same count and under the same terms, in the case of `COc1ccc2c(=O)c(CC(=O)O)coc2c1` it was “inactive”. Same read-out and setting: in the case of `CC1(C)OC2C(CO)OC(n3cnc4c(=O)[nH]cnc43)C2O1` (centres undefined) it was “inactive”; in that of `CCOC(=O)CCCCCCCCCCCCC1C=CCC1` (centres undefined), “inactive”; in that of `OCc1ccccc1O[C@H]1OC(CO)C(O)C(O)C1O` (some centres undefined), “inactive”.

For the compound `COc1ccc(/C=C/c2cc(O)cc(O[C@H]3OC(CO)C(O)C(O)C3O)c2)cc1` (some centres undefined), the Potency result is “inactive”. Still for that read-out and setting: in the case of `COc1c(O)cccc1O` it was “inactive”. Still for that read-out and setting: in the case of `Nc1ncnc2[nH]c(=O)[nH]c12` it was “inactive”; in that of `NCC1CCCCC1CC(=O)O` (centres undefined), “inactive”; in that of `C#CCCCCCCCCCCCC(=O)CC(O)COC(C)=O` (centres undefined), “inactive”. Same read-out and setting: in the case of `CCN1CCN(C(=O)NC(C(=O)NC2C(=O)N3C2SC(C)(C)C3C(=O)O)c2ccccc2)C(=O)C1=O` (centres undefined) it was “inactive”; in that of `CC(=O)N1CCCC1C(=O)O` (centres undefined), “inactive”. `COc1c(O)cc2c(c1O)C1OC(CO)C(O)[C@H](O)[C@H]1OC2=O` (some centres undefined): the Potency entry was “inactive”. Same read-out and setting: next, `CC(C)CCCC(C)C1CCC2C3CC[C@H]4CC(=O)CC[C@@]4(C)C3CC[C@@]12C` (some centres undefined): “inactive”. Same read-out and setting: next, `COc1cc(/C=C/C(=O)O)cc(OC)c1OC`: “inactive”. Still for that read-out and setting: in the case of `CC(=O)NC(CC(=O)O)C(=O)NC(CCC(=O)O)C(=O)O` (stereo not drawn) (Ac-Asp-Glu-OH; configuration not given here) it was “inactive”; in that of `CC1(C)OC2C[C@](O)(C(N)=O)C[C@H](O)[C@H]2O1` (some centres undefined), “inactive”; in that of `O=c1[nH]c(Cl)nc2c1ncn2C1OC(CO)C(O)C1O` (centres undefined), “inactive”.

For `Nc1nc2c(ncn2C2OC(CO)CC2O)c(=O)[nH]1` (centres undefined), the Potency entry is “inactive”. In the case of `CS(=O)(=O)c1ccc(C(O)C(CO)NC(=O)C(Cl)Cl)cc1` (centres undefined), the Potency result was “inactive”.

`CC1(C)CC2C1CC[C@]1(C)CCC3C(C(=O)O)CC(=O)O[C@]32C1` (some centres undefined): the Potency result was “inactive”.

On to `CC(=O)Oc1ccc2c(c1OC(C)=O)OCC1(O)Cc3c(cc(OC(C)=O)c(OC(C)=O)c3OC(C)=O)C21` (centres undefined), for which the Potency entry was “inactive”.

`CC1=CC2C(C(C)C)CCC(C)(O)C2CC1` (centres undefined): the Potency result is “inactive”.

For the compound `O=C(/C=C/C(=O)Oc1ccccc1C(=O)O)Oc1ccccc1C(=O)O`, the Potency entry was “inactive”.

Take `COc1ccc(-c2oc3c(CC=C(C)C)c(O[C@H]4OC(CO)C(O)C(O)C4O)cc(O)c3c(=O)c2O[C@@H]2OC(C)C(O)C(O)C2O)cc1` (some centres undefined): the Potency entry is “inactive”. The same measure, in the same setting: in the case of `C=C1CCC(O)C/C1=C/C=C1\CCC[C@@]2(C)C(C(C)/C=C/C(C)C(C)C)CC[C@@H]12` (some centres undefined) it was “inactive”; in that of `CC1O[C@@H](Oc2c(-c3ccc(O)c(O)c3)oc3cc(O)cc(O)c3c2=O)C(O)C(O)C1O` (some centres undefined), “inactive”; in that of `CCOc1ccc(C(=O)c2ccc(O)c(O)c2O)cc1`, “inactive”.

On to `CC(C)CC(NC(=O)CN)C(=O)NC(Cc1ccccc1)C(=O)O` (stereo not drawn) (H-Gly-Leu-Phe-OH; configuration not given here), for which the Potency entry was “inactive”.

As to `CC(=O)Oc1ccc2c(c1)CCC1C2CC[C@]2(C)C(=O)CCC12` (some centres undefined), the Potency entry is “inactive”.

As to `O=C(O)c1ccc2c(c1)OCO2`, the Potency result was “inactive”. Same read-out and setting: next, `CC(=O)OC1CC[C@@]2(C)C3=CC(=O)[C@]4(C)C(CC5OC6(OCC(C)CC6Br)C(C)C54)C3CC[C@H]2C1` (some centres undefined): “inactive”. Same read-out and setting: next, `CC(=O)OC1CC[C@@]2(C)C(CC[C@@]3(C)C2CC=C2C4CC(C)(C)CC[C@]4(C(=O)O)CC[C@@]23C)C1(C)C` (some centres undefined): “inactive”. Still for that read-out and setting: next, `CC(=O)O[C@@]1(C(C)=O)CCC2C3C=C(Cl)C4=CC(=O)C5CC5[C@@]4(C)C3CC[C@]21C` (some centres undefined): “inactive”; `CC1CC[C@@]2(OC1)OC1CC3C4CC[C@H]5CC(O)CC[C@@]5(C)C4CC[C@]3(C)C1C2C` (some centres undefined): “inactive”. In the case of `COc1ccc(-c2coc3c(OC)c(OC)cc(OC)c3c2=O)cc1`, the Potency result was “inactive”. The same measure, in the same setting: next, `O=c1[nH]cnc2c1nc(Cl)n2C1OC(CO)C(O)C1O` (centres undefined): “inactive”.

These data come from PubChem BioAssay (NCATS).
